This is an account of results in PubChem BioAssay AID1794808 (University of Kansas High Throughput Screening Laboratory, 2022).

Several values for one entry are separate records, joined by “and”; a condition that tells them apart may be missing. Equal values may be shown once. Out of some 210,000 compounds screened, about 520 (0.25%) were called active. Cut-off read from the data, not from the text of the source: active = inhibition above about 50%; inactive = the rest. The full list was thinned out, with actives kept by preference.

The assay has as its system Plasmodium falciparum apicoplast DNA polymerase (apPOL). Put plainly: Pf-apPOL inhibitors, biochemical, fluorescence (AID 1794808). The conditions noted are these: Recombinant Pf-apPOL, molecular beacon fluorescence, 1.5 h; at 10 µM; active compounds read high.
By inhibition is commonly meant the change of the read-out against control, counted positive when it falls. For `O=C(Nc1ccc(Cl)cc1)NC1(C(F)(F)F)Oc2ccccc2O1`, the inhibition was 1.5% (inactive).
`N/C(=N\OC(=O)CCCc1ccccc1)c1ccc(Cl)cc1`: the inhibition is 5.3% (inactive).
Then `O=C(NCCC1=CCCCC1)C(=O)NCC(c1ccc2c(c1)OCO2)N1CCOCC1` (stereo unspecified), with -1.8% (inactive); and `C=CCNC(=O)CCSc1ccc(Cl)cc1`, with 0.6% (inactive); and `Cc1cc(C)nc(Nc2nc(CC(=O)Nc3nc(-c4ccco4)cs3)cs2)n1`, with 69.6% (active).
Under `Cc1ccc(-n2c(O)c(C=Nc3cc(Cl)ccc3O)c(=O)[nH]c2=O)cc1` stands -0.1% (inactive); under `CC(C)(C)NC(=O)N1CCC(CNC(=O)C(=O)Nc2cc(F)ccc2F)CC1`, -4.8% (inactive); under `CCCNc1cc(N2CCCC(CCC(=O)Nc3ccc4c(c3)OCCO4)C2)ncn1` (stereo unspecified), -2.1% (inactive).
Under `O=C(Nc1ccc(Cl)cc1[N+](=O)[O-])c1ccc(Cl)cc1` stands -0.2% (inactive).
`Cc1nc(C(=O)NCc2ccc(C(F)(F)F)cc2)c(C)o1`: the inhibition was -4.9% (inactive).
Then `Cc1nc2c(ccc3nc(NC(=O)NCc4cccs4)sc32)s1`, with -4.8% (inactive); and `O=C(NC1CCCC1)c1ccc(-n2nc(N3CCCC3)ccc2=O)cc1`, with 4.7% (inactive).
Then `COc1ccc(NC(=O)CSc2nc3c(cnn3-c3ccc(C)cc3)c(=O)[nH]2)c(OC)c1`, with 3.2% (inactive).
Turning to `Cc1cccc(NC(=O)N2CC(c3nc(C)no3)C3(CCOCC3)C2)c1` (stereo unspecified), the inhibition is -0.4% (inactive).
`O=C(Nc1cc(F)c2nc(N3CCCC3)ccc2c1)c1cccc(F)c1`: the inhibition was 0.1% (inactive).
Then `O=C(CS(=O)(=O)CC(=O)c1ccccc1)c1ccccc1`, with -2.4% (inactive).
As to `Cc1cccc(NC(=O)CSc2nccn2C)c1C`, the inhibition is -4.4% (inactive).
Then `Cc1nccn1Cc1nc(-c2ccc(F)c(Br)c2)no1`, with -2.5% (inactive); and `CCN(CC)S(=O)(=O)c1ccc(Cl)c(C(=O)O)c1`, with -5% (inactive).
Then `Cn1nc(-c2nnc(-c3ccccc3Cl)o2)c2c1CCN(C(=O)CCc1ccccc1)C2`, with -2.8% (inactive); and `O=C(CCc1ccccc1)NCC1COC2(CCCCC2)O1` (stereo unspecified), with 90.3% (active); and `CCC(CC)C(=O)N1CCN(c2ccc([N+](=O)[O-])cc2)CC1`, with -4.2% (inactive).
Then `CC1=C(C(=O)Nc2ccc(Cl)cc2)C(c2ccc(Cl)cc2Cl)n2ncnc2N1` (stereo unspecified), with 6% (inactive); and `Cc1cc(C)nc(NC(=O)c2ccc([N+](=O)[O-])cc2Cl)c1`, with 5.5% (inactive); and `CC(=O)Nc1ccc(-c2ccc(NC(C)=O)c(Cl)c2)cc1Cl`, with 6.6% (inactive).
On to `Nc1ccc2nc(SCC(=O)NC3CC3)sc2c1`, for which the inhibition was 6.4% (inactive).
Under `O=C(NC1CCCCC1)c1ccccc1NC(=O)C1COc2ccccc2O1` (stereo unspecified) stands -3.8% (inactive); under `COc1cccc(NC(=O)c2cncc(-c3ccc(F)cc3)c2)c1`, 1.8% (inactive).
As to `COc1ccc(Cl)cc1NC(=O)CN(c1ccccc1)S(=O)(=O)c1ccccc1[N+](=O)[O-]`, the inhibition is -6.5% (inactive).
Under `N#CC(C#N)=C1SCN(c2cccc(Cl)c2)CS1` stands 66.2% (active); under `O=C(C=Cc1ccco1)NCC1COC2(CCCCC2)O1` (stereo unspecified), -8.3% (inactive); under `O=C(Nc1ccc(F)c(Cl)c1)c1noc2c1CCCCC2`, -2.8% (inactive).
Then `CNC(=O)CSc1nc2ccccc2[nH]1`, with -7.9% (inactive); and `Cc1cccc(OCCNC(=O)CSc2ccc(C(F)(F)F)cc2[N+](=O)[O-])c1`, with -4.3% (inactive).
Under `CC(C)(C)C(O)CCNC(=O)C(=O)NCc1ccccc1` (stereo unspecified) stands -5.8% (inactive); under `COc1ccc(C(O)=C2C(=O)C(=O)N(CCN3CCOCC3)C2c2ccccc2F)cc1OC` (stereo unspecified), -2.5% (inactive).
With `O=C(c1cccc(-n2cnnn2)c1)N1CCN(c2ccc(-c3cccs3)nn2)CC1`, the inhibition was -10.3% (inactive).
Then `CCCOc1ccc(S(=O)(=O)NCC2CCN(S(=O)(=O)C3CC3)CC2)cc1C`, with -5.5% (inactive); and `CCc1ccc(OCC(=O)Nc2cc(OC)c(Cl)cc2OC)cc1`, with -9.2% (inactive); and `CCNC(=O)c1nsc2ccc(C)cc12`, with -1.8% (inactive).
On to `COc1ccc(NCN2C(=O)c3cc(Cl)c(Cl)cc3C2=O)cc1`, for which the inhibition was 7.8% (inactive).
Then `CCN(CC)C(=O)C1CCCN(Cc2ccccc2OC)C1` (stereo unspecified), with -2.5% (inactive).
For the molecule `CCOc1cc(C2C3=C(CCCC3=O)N(CC)C3=C2C(=O)CCC3)cc(Cl)c1O`, the inhibition is 65.7% (active).
Under `Cc1ccc(S(=O)(=O)NC(=O)NCCSCc2ccco2)cc1` stands 25.5% (inactive) and 3.2% (inactive); under `CCCCOc1ccc(S(=O)(=O)N2CCSC2c2ccccc2)cc1` (stereo unspecified), -1.1% (inactive).
For `O=C1CC(NCc2ccc3c(c2)OCO3)C(=O)N1c1ccc(OC(F)(F)F)cc1` (stereo unspecified), the inhibition is 0.2% (inactive).
Take `O=C(Nc1ccc(Br)cn1)c1ccc([N+](=O)[O-])cc1Cl`: the inhibition was 81.8% (active).
Under `COc1ccccc1OCC(=O)N1CCCCC1CCN1CCCCCC1` (stereo unspecified) stands -10.1% (inactive).
Take `Cc1nc(-c2ccccc2F)sc1C(=O)N1CCCC1`: the inhibition was -7.4% (inactive).
For `O=C1CC2(CCN(C(=O)C=Cc3ccccc3)CC2)Oc2ccccc21`, the inhibition is -17.9% (inactive).
Under `O=C(C1CCCN(c2nnc3ccc(Cl)cn23)C1)N1CCN(C2CCCCC2)CC1` (stereo unspecified) stands -2.9% (inactive); under `O=C(c1ccccc1)c1ccc(OCCNC(=O)c2ccccc2Br)cc1`, -3.3% (inactive).
As for `Cc1cccc(N2CCN(C(=O)c3ccc(F)cc3)C(C)C2=O)c1` (stereo unspecified), the inhibition is 0.4% (inactive).
Then `O=C(c1cc(F)cc(F)c1)N1CCC(c2cnn(-c3cccc(F)c3)c2)CC1`, with -5.6% (inactive); and `O=C(CSc1ccc(C(F)(F)F)cc1[N+](=O)[O-])NCCOc1ccccc1`, with 57.6% (active).
Take `Cc1ccc2c(c1)N(Cc1nc(-c3ccc(C)c(C)c3)no1)C(=O)CO2`: the inhibition was -2.1% (inactive).
As for `COc1ccc2nc(SCC(=O)c3ccc(Cl)c(Cl)c3)[nH]c2c1`, the inhibition was 79.6% (active).
Under `Cc1ccc(F)c(NC(=O)CCc2ccccc2)c1` stands -10.7% (inactive); under `Cc1cc(C)n(-c2ccc(C(=O)NC3CCCC3)cn2)n1`, 2% (inactive).
As for `Cc1ccc2c(c1)C(=O)CC(c1cc(Br)cc3c1OCOC3)O2` (stereo unspecified), the inhibition is -13.6% (inactive).
Then `Cc1cccc(NS(=O)(=O)c2c(C)n[nH]c2C)c1C`, with -1.5% (inactive); and `O=C1CCCC2=C1C(c1ccccn1)C1=C(CCCC1=O)O2`, with -0.8% (inactive); and `COc1ccc(C2=NOC(C(=O)NCCc3ccccc3)C2)cc1OC` (stereo unspecified), with -10.3% (inactive).
As to `CCc1ccc(NC(=O)CCS(=O)(=O)c2ccc(Br)s2)cc1`, the inhibition was -6.3% (inactive).
Then `CC(C)c1nnc(NC(=O)CCCOc2ccc(Cl)cc2)s1`, with 4.4% (inactive); and `O=C(Cc1ccc(F)cc1)N1CCC(Nc2cccn3ncnc23)CC1`, with -7.3% (inactive).
Under `Cc1ccc(Cl)cc1NC(=O)C(=O)NCc1ccccn1` stands 0.8% (inactive) and 0% (inactive); under `CCOc1ccc(-c2cc3n(n2)CCCN(C(=O)c2ccccn2)C3)cc1`, -2.1% (inactive).
For the molecule `COc1cccc(-c2cc3n(n2)CCCN(C(=O)Cc2ccsc2)C3)c1`, the inhibition was -7.6% (inactive).
Then `Nc1cc2c(cc1[N+](=O)[O-])OCCOCCOc1ccc([N+](=O)[O-])cc1OCCOCCO2`, with -0.2% (inactive).
Under `Cc1cccc(S(=O)(=O)N2CCSC2c2ccccc2)c1` (stereo unspecified) stands 95.2% (active).
